An excerpt weighted towards active compounds, which were near 2.2% of everything screened.
CHO-K1 Ca PAM: M1 PAM counterscreen hit in parental CHO-K1 cells | ATP EC20, Fluo-8 calcium fluorescence; 0% at ATP EC20, 100% at ATP max | activation, % at 3 µM | actives 0.02% (n = 360,000);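 active = activation above the run cutoff, the mean activation of all test compounds plus 3 SD, cut at about 40% in these data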;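 note: peak over basal fluorescence ratio in a 140 s read after ATP addition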
NTR1 agonist: activates human neurotensin receptor 1. actives 0.17% (n = 330,000). P30989. activation, % at 20 µM. NTR1-U2OS beta-arrestin-GFP spot imaging, agonist mode;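 active = activation at or above 40% of the spot to cytoplasm intensity ratio, with at least 20 cells analyzed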;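 note: 0% = DMSO without peptide and 100% = 100 nM NTR1 peptide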
Target sequence (P30989 whole entry, looked up): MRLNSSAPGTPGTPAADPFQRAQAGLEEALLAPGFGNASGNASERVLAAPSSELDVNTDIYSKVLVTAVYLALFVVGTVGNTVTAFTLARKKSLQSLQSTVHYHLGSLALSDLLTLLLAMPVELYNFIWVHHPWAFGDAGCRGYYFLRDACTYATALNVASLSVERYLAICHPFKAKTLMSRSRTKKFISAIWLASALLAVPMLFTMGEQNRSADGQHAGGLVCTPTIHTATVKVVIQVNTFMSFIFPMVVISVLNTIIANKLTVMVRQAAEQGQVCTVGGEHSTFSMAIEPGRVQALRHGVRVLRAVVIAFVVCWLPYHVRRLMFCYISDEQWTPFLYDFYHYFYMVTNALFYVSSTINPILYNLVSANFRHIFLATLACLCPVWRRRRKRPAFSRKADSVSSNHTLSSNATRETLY
M1 ag parental: counter-screen for M1 agonists: effect in parental CHO-K1 cells | activation, % at 3 µM | AID 602248 | actives 0.48% (n = 360,000) | Fluo-8 calcium fluorescence; scaled to maximal ATP response, vehicle zero; in the data active = activation above about 15%;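 note: untransfected CHO-K1 host cells lacking M1 receptor as counterscreen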
CHO-K1 Ca antag: counter-screen for M1 antagonists: effect in parental CHO-K1 cells. actives 0.6% (n = 360,000). AID 602250. inhibition, % at 3 µM. ATP-induced calcium, Fluo-8 fluorescence;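 active = inhibition above a per-plate cutoff, the plate's mean sample inhibition plus 3 SD, cut at about 24% in these data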;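 note: 0% = DMSO plus EC80 ATP and 100% = DMSO alone without ATP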
ANO1 block: inhibitors of mouse TMEM16A calcium-activated chloride channel; Q8BHY3; HEK293 TMEM16A/YFP iodide influx fluorescence, ionomycin; normalized B-score (activity score, 25-100; higher = stronger inhibition) at 10 µM; actives 1.2% (n = 310,000); AID 588511;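 active = ratio plate-corrected score three or more library SD toward inhibition, starting fluorescence score within five deviations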;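 note: score derived from kinetic fluorescence span divided by baseline fluorescence per well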
ANO1 activ: mouse TMEM16A channel activation, primary screen; HEK293 TMEM16A/YFP-H148Q/I152L, iodide quench fluorescence; hits give low values; B-score at 10 µM; actives 0.3% (n = 340,000);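 active = fluorescence-ratio B-score plate-corrected deviation score at least 3 library SD below zero, with starting fluorescence score within 5 deviations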;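 note: channel opened by trigger with iodide after compound preincubation; score built on the fluorescence ratio of max minus min over baseline; more negative score means more quench and so TMEM16A activation or potentiation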
NTR1 ag conf: confirmation of agonists of human NTR1; actives 38% (n = 480); AID 504550; NTR1-U2OS beta-arrestin-GFP translocation imaging; shares compounds with NTR1 agonist; activation, % at 20 µM;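 active = mean activation at 20 µM of at least 40%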;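 note: 0% = DMSO without peptide and 100% = 100 nM NTR1 peptide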
The depositor's hits bear a star; i = inactive; · = no result shown.

SMILES | CHO-K1 Ca PAM | NTR1 agonist | M1 ag parental | CHO-K1 Ca antag | ANO1 block | ANO1 activ | NTR1 ag conf
O=C(CN(C(=O)c1ccc(Cl)cc1)N1C(=O)C2CCCCC2C1=O)c1ccc(Cl)cc1 (stereo not given) | 2 | 52* | 1 | 10 | i | i | 47*
CCn1c(SCC(=O)NC2=NCCS2)nnc1C(C)NC(=O)c1ccc(Cl)cc1 (stereo not given) | -24 | 42* | 0 | 13 | i | i | -1
CC(C)CC(C(=O)Oc1ccc2c3c(c(=O)oc2c1)CCC3)N1C(=O)c2ccccc2C1=O (stereo not given) | 12 | · | 0 | -7 | · | i | ·
Cc1ccc2nc(-c3ccc(F)cc3)c(Cc3cccc(Cl)c3)n2c1 | -9 | · | -1 | 32* | · | · | ·
C[C@H]1CN([C@@H](C)CO)S(=O)(=O)c2ccc(Br)cc2O[C@H]1CN(C)C(=O)c1cccnc1 | -8 | · | 0 | -9 | · | · | ·
Cc1cn([C@H]2C[C@H](O)[C@@H](/C=C/C(=O)N3CCN(Cc4ccc(F)cc4)CC3)O2)c(=O)[nH]c1=O | -1 | · | 0 | -3 | · | · | ·
Cc1ccc(S(=O)(=O)N2CCCCC2)cc1NC(=O)C1CCC1 | 1 | 0 | 0 | 0 | · | i | ·
COn1c2c(c3c4no[n+]([O-])c4ccc31)CCCC2 | 2 | 3 | 0 | -21 | i | i | ·
COC(=O)CCc1ccc(O)cc1 | -3 | -1 | 0 | -6 | i | i | ·
COc1ccc(C(NC(=O)C2CCN(CCCOc3ccccc3)CC2)c2cccs2)cc1 (stereo not given) | 16 | · | 3 | -17 | · | · | ·
COc1ccc(CCN2CC(C(=O)NCc3cccc(F)c3)CCC2=O)cc1 (stereo not given) | 11 | · | 1 | -12 | · | · | ·
CC1=C(C(=O)Nc2ccc(C(=O)NCCCN3CCCCC3C)cc2)SCCO1 (stereo not given) | 21 | · | 0 | -12 | · | · | ·
CCOc1ccc2[nH]c3c(N4CCc5ccccc5C4)ncnc3c2c1 | 7 | 50* | 2 | -5 | i | i | 0
O=C(NNc1c2ccccc2nc2ccccc12)c1ccccc1O | 7 | 50* | 11 | -2 | i | i | 3
Nc1sc2c(c1C(=O)NC1CC1)CCCC2 | -9 | 1 | 0 | 4 | · | i | ·
Cc1ccc(OC(F)F)c(NC(=O)Nc2cccc(C(F)(F)F)c2)c1 | -3 | 43* | 7 | 6 | i | i | 14
CC(C)(C)c1ccc(CC(=O)N2CCC2(C)C(=O)NCc2cccc3ccccc23)cc1 (stereo not given) | 13 | · | 2 | -10 | · | · | ·
COc1ccncc1-c1ccc(C2=CC(=O)CC(C)(C)C2=O)cc1 | 25 | · | 7 | -12 | · | · | ·
Cc1cc[n+](-c2[nH]c(=O)sc2/C=N/N=C(\[O-])c2ccncc2)cc1C | -26 | 0 | 0 | 18 | i | i | ·
CC(C)C[C@@H](CO)N(Cc1ccccc1)S(=O)(=O)N(Cc1ccccc1)[C@H](CO)CC(C)C | 15 | 50* | 0 | -12 | · | i | 19
CCC1NC(=O)c2cccnc2-n2c1nc1ccc(F)cc1c2=O (stereo not given) | 1 | · | 0 | 6 | · | · | ·
COc1ccc(C(O)c2ncc(-c3ccccc3)[nH]2)cc1F (stereo not given) | 20 | · | 1 | -13 | · | · | ·
COc1ccc(NC(=O)CCN2CCN(S(=O)(=O)c3ccc(Cl)cc3)CC2)cc1 | 33 | 0 | 4 | -35 | i | i | ·
O=C(NNC(=S)NC(=O)c1ccc(Br)cc1)c1ccc([N+](=O)[O-])cc1 | 2 | 9 | 9 | 5 | i | i | ·
O=C(CC(c1ccccc1)c1cc(Br)ccc1O)NCCN1CCOCC1 (stereo not given) | 13 | 43* | 1 | -4 | i | i | 1
SMILES | CHO-K1 Ca PAM | NTR1 agonist | M1 ag parental | CHO-K1 Ca antag | ANO1 block | ANO1 activ | NTR1 ag conf
CC(C)C[C@H]1CN(CCCC[C@@H]2CNC(=O)C(=O)N2Cc2ccccc2)C(=O)C(=O)N1CCc1ccccc1 | 1 | · | 0 | -12 | · | · | ·
O=CC1=C(c2ccccc2)Oc2ccccc2O1 | 0 | 44* | 0 | -5 | i | i | 62*
CN1C/C(=C\c2ccc(N3CCOCC3)cc2)C(=O)/C(=C/c2ccc(N3CCOCC3)cc2)C1 | 2 | 0 | 5 | -3 | i | i | ·
COC(=O)[C@H](Cc1ccccc1)NC(=O)Cn1cnc(C(=O)Nc2ccc(C)c(C)c2)n1 | 22 | 0 | 2 | -11 | · | · | ·
C/C(=N\NC(=O)c1cc2ccccc2cc1O)c1ccccn1 | -2 | 6 | 0 | -15 | i | i | ·
O=C(CSc1nc2ccc([N+](=O)[O-])cc2[nH]1)c1ccc2ccccc2c1 | -3 | 44* | 3 | 0 | i | i | 3
COc1cccc(-c2nc(NC(C)C)c3ccccc3n2)c1O | 14 | 64* | 3 | 0 | i | i | -3
C[C@H]1C=CC(=O)O[C@H]1c1ccccc1 | 8 | 41* | 0 | -19 | i | i | 37
CC1(C(=O)O)CCCN(C(=O)c2ccc(OC(F)F)cc2)C1 (stereo not given) | 13 | · | 0 | -9 | · | · | ·
CCOC(=O)Cc1ccc(Nc2nc(NCc3cccs3)nc3ccsc23)cc1 | 7 | · | 6 | 6 | · | · | ·
O=C(Nc1ccccc1)Nc1nnc([C@H]2C[C@H](O)[C@@H](CO)O2)s1 | 4 | · | 0 | 26* | · | · | ·
CC(C)CCNC(=O)c1cc(S(=O)(=O)N2CCC3(CC2)OCCO3)ccc1F | 7 | · | 2 | -9 | · | · | ·
CCOC(=O)C1=C(COC(=O)COc2ccc(C(C)=O)cc2)NC(=O)NC1C (stereo not given) | -15 | 1 | 5 | 2 | i | i | ·
CCCC(=O)NC(=S)Nc1cccc(Cl)c1N1CCCC1 | 6 | 51* | 0 | -10 | i | i | 15
CCCS(=O)(=O)NC(=O)C1(C)CCCN(C(=O)c2cc(F)cc(F)c2)C1 (stereo not given) | 9 | · | 1 | -2 | · | · | ·
CCOC(=O)c1cc(-c2ccc(/C=C3/C(=O)N(c4ccc(C(=O)O)cc4)N=C3C)o2)ccc1Cl | -5 | 56* | 0 | 5 | i | i | 47*
O=C(Nc1ccc(OC(F)(F)F)cc1)C1CCCN(C(=O)c2ccc(Cl)cc2)C1 (stereo not given) | -14 | 5 | 20* | 14 | · | i | ·
CC(C)C[C@@H](CN)NC(=O)c1nc[nH]c1C(=O)N[C@@H](CC(C)C)C(=O)CNC[C@H](C)NC(=O)c1nc[nH]c1C(=O)N[C@@H](C)C(=O)O | 7 | · | 0 | -5 | · | · | ·
CC1=C(C(=O)OC2CCCCCCC2)C(c2cc3c(cc2Br)OCO3)CC(=O)N1 (stereo not given) | -1 | 44* | 0 | 14 | i | i | 42*

Assay outcomes from PubChem BioAssay.
